Molecules are shown by their SMILES. This is part of a sample that, as a whole, favours compounds with a hit. Of some 83,000 tested, about 20% had one in any assay.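 Plates (96-well) were seeded with cells, treated with compound at one concentration, and incubated for 48 hours before percent growth was determined.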 Values without a mark were called inactive. The source made the active and inactive calls. How the source made its calls: active means growth percent below 10; inactive means the rest.

This is an account of results in PubChem BioAssay (NCI).

What all share (assay): NCI-60 one-dose screen, 48 h (100 = growth as untreated, 0 = no growth, -100 = all killed)
Common to all, as to details: 10 µM unless noted

The test system of test [1] is DU-145 prostate.
The subject of test [2] is K-562 leukemia.
Test [3] deals with MALME-3M melanoma.
Test [4] concerns MDA-MB-231 breast.
Test [5] relates to RXF 393 renal.
For test [6], the system named is SF-268 CNS.
For test [7], the system named is SF-295 CNS.
Test [8] has as its system SF-539 CNS.
The subject of test [9] is UACC-257 melanoma.
Test [10] relates to M14 melanoma.
In test [11] the test system is HCT-15 colon.
Test [12] has as its system HT29 colon.
Test [13] concerns SNB-75 CNS.
The test system of test [14] is SNB-19 CNS.
Test [15] concerns U251 CNS.
Test [16] deals with PC-3 prostate.
The subject of test [17] is SK-MEL-5 melanoma.
Test [18] deals with UACC-62 melanoma.
Test [19] concerns LOX IMVI melanoma.
Test [20] concerns SK-MEL-28 melanoma.

On to `CCN1C(=O)/C(=C/N2N=C(c3ccc(Cl)cc3)CC2c2ccc(OC)cc2)SC1=S` (stereo not given), for which the growth was 108% in test [1]; 77.8% in test [2]; 108% in test [3]; 87.2% in test [4]; 91.9% in [5]; 95.2% in test [6]. Also, the growth in test [7] was 89.6%; in test [8], 88%; in test [9], 89.3%; in test [10] it was 92.3%; in [11] it was 87.8%; in test [12] it was 79.8%. In addition, the growth is 82.8% in test [13]; 92.9% in test [14]; 81.9% in [15]; 78.6% in test [16]; 99.4% in test [17]; 70.8% in [18]. The growth in test [19] is 84.5%; in test [20] it was 103%.
Take `Brc1ccsc1Br`: the growth in test [1] was 126%; in [2], 108%; in test [3], 114%; in test [4] it was 116%; in [5] it was 117%; in [6], 113%. The growth in [7] was 126%; in [8], 106%; in test [9], 111%; in test [10] it was 106%; in test [11], 111%; in test [12], 105%. The growth is 83.5% in test [13]; 106% in [14]; 109% in test [15]; 107% in test [16]; 106% in test [17]; 109% in [18]. In addition, the growth is 108% in test [19] and 106% in test [20].
Regarding `CN(C)N1C(=O)c2c(Cl)c(Cl)c(Cl)c(Cl)c2C1=O`, the growth was 120% in test [1]; 98.4% in test [2]; 123% in test [3]; 115% in test [4]; 112% in [5]; 106% in [6]. In addition, the growth in test [7] is 123%; in [8], 118%; in test [9], 104%; in [10] it was 101%; in [11], 109%; in [12], 107%. The growth in test [13] was 92.7%; in test [14] it was 108%; in [15], 102%; in [16], 99.2%; in test [17], 101%; in [18] it was 104%. Also, the growth in test [19] was 96.8%; in test [20], 112%.
In the case of `CCOC(=O)C(Cc1ccccc1)n1c(O)c(/C=N/c2ncc(Cc3ccc(Cl)cc3Cl)s2)sc1=S` (stereo not given), the growth in [1] is 26.2%; in test [2] it was 2.17% (active); in test [3], -9.77% (active); in [4] it was -18.2% (active); in [5] it was 2.54% (active); in test [6] it was 24.4%. Moreover, the growth in test [7] is -4.55% (active); in [8], 15%; in test [9] it was -17.9% (active); in [10], 10.8%; in test [11] it was 10.5%; in [12] it was -16.7% (active). Besides, the growth in test [13] was 22%; in test [14], 19.3%; in [15], 4.53% (active); in test [16], -16.2% (active); in test [17], -3.04% (active); in [18], -0.818% (active). Also, the results for the growth in test [19] and in [20] were 21% and 31.8%, respectively.
For the compound `O=S(=O)(Cc1ccc(Cl)cc1Cl)c1ccc(Cl)cc1`, the growth is 41% in [1]; 10.5% in [2]; 58% in [3]; 49.8% in [4]; -15.6% (active) in test [5]; 67.8% in test [6]. Also, the growth was 2.18% (active) in test [7]; 12.7% in [8]; 77.4% in test [9]; 9.79% (active) in test [10]; 31.8% in test [11]; 9.72% (active) in [12]. In addition, the growth is 18.8% in [13]; 44% in [14]; 25.8% in [15]; 31.1% in [16]; 39.8% in [17]; 44.6% in test [18]. Besides, the values for the growth in test [19] and in [20] were 15.7% and 65.9%, respectively.
On to `CS(=O)(=O)c1ccc(C(=O)Nc2ccc(Cl)c(-c3ccccn3)c2)c(Cl)c1`, for which the growth is 24.7% in [1]; 13.8% in [2]; 42.4% in test [3]; 30.2% in test [4]; -52.9% (active) in test [5]; 31.8% in [6]. In addition, the growth was 8.89% (active) in [7]; 19.6% in [8]; 32.6% in test [9]; 26.8% in [10]; 22.7% in test [11]; -7.2% (active) in [12]. Further, the growth in [13] was 14%; in test [14], 51.1%; in test [15], 15.5%; in test [16], 7.55% (active); in [17], 10.9%; in [18], 19.7%. The growth is 16% in test [19] and 23.2% in test [20].
Turning to `CC(C)[C@@]12C[C@@H](OC(=O)[C@H]3CO3)[C@@](C)(O1)[C@@H]1CC[C@@H](C)[C@H]1[C@@H]2OC(=O)/C=C/c1ccccc1`, the growth in test [1] was 102%; in test [2] it was 90.1%; in test [3], 87%; in [4], 78.7%; in test [5] it was 59.6%; in test [6], 54.8%. For the same compound, the growth in [7] was 85.2%; in [8], 91.1%; in test [9] it was 68.3%; in test [10], 102%; in test [11], 55.5%; in test [12], 84.3%. Further, the growth was 71.4% in [13]; 86.6% in test [14]; 67.8% in [15]; 60.7% in [16]; 93.4% in [17]; 70.1% in test [18]. Further, the growth was 70.9% in test [19] and 106% in test [20].
For the compound `COc1cc(/C=C/c2cc(/C=C/c3ccc(O)c(OC)c3)n(C(=O)Nc3ccc(F)c(Cl)c3)n2)ccc1O`, the growth in test [1] is -11.8% (active); in test [2] it was -3.9% (active); in test [3], -16.8% (active); in test [4], 12.2%; in test [5] it was -57.6% (active); in test [6], 6.57% (active). For the same compound, the growth in test [7] is -55.3% (active); in [8], -16.6% (active); in test [9], -15.9% (active); in test [10], -21.9% (active); in [11], 6.64% (active); in [12], -33.6% (active). For the same compound, the growth in test [13] is -12.6% (active); in [14], 4.42% (active); in [15], -1.59% (active); in [16], -14.3% (active); in [17] it was -73.9% (active); in test [18], -37.4% (active). In addition, the growth is -20.9% (active) in [19] and 7.89% (active) in test [20].
